# ULK1 primary – human ULK1 kinase inhibition, primary screen. AlphaScreen Atg13 phosphorylation by ULK1, luminescence. 30,000 compounds, 1.9% hits. AID 1259251. O75385. inhibition, % at 5.96 µM; in the data active means inhibition above about 43%;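 further: 0% = median of compound wells and 100% = no enzyme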
# Target sequence (O75385 whole entry, looked up): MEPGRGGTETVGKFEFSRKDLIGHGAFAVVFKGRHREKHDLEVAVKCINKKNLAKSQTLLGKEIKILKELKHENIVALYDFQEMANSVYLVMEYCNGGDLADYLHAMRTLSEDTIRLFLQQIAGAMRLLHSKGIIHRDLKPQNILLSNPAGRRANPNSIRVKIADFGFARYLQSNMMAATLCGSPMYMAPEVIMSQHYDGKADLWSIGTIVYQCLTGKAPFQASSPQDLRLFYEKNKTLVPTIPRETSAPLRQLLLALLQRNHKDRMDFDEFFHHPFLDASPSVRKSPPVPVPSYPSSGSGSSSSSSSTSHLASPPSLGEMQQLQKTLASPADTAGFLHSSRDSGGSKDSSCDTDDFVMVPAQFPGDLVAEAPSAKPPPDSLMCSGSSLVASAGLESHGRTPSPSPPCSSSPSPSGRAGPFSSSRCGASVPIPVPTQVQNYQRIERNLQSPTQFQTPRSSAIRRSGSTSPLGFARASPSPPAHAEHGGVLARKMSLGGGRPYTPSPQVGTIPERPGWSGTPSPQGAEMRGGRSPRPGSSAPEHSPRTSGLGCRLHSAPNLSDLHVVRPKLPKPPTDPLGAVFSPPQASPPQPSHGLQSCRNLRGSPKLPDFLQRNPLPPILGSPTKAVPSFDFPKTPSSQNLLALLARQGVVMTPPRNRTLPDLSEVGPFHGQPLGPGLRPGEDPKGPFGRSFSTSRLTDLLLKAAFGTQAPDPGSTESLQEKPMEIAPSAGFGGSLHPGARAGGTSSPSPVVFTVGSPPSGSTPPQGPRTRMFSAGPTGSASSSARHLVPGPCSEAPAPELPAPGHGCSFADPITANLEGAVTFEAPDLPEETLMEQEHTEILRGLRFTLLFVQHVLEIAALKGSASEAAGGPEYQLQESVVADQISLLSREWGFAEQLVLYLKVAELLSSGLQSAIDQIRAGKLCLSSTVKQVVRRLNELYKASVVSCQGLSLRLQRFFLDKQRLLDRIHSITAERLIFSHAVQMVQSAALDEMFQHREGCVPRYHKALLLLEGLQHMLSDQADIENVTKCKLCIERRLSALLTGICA
# ASK1 inh – human ASK1 kinase inhibition, primary screen | Q99683 | AlphaScreen MKK6 phosphorylation by ASK1, luminescence | inhibition, % at 7.44 µM | 22,000 compounds, 0.99% hits | AID 1159602; in the data active means inhibition above about 35%;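 further: 0% = median of compound wells and 100% = no enzyme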
# Active calls of the source: *; · = no result given. Most compounds without a hit are left out; they make up all but 2.4% or so of the library.
SMILES,ULK1 primary,ASK1 inh
NC(=O)c1ccc(-c2cc(NCCO)nc(N)n2)cc1,-10,5
O=C(NCCN1CCOCC1)c1ccnc(Nc2ccccc2)c1,-1,1
O=C(O)c1c(Cl)c(Cl)c(Cl)c(Cl)c1-c1c2cc(I)c(=O)c(I)c-2oc2c(I)c(O)c(I)cc12,45*,·
Nc1cccc(-c2nc(NCc3ccccc3)c3[nH]cnc3n2)c1,-4,-1
CCN(CC)CCC(=O)N1c2ccccc2Sc2ccc(C(F)(F)F)cc21,45*,·
Cc1cc(NCc2ccccc2)nc(Nc2ncccn2)n1,7,-5
O=C(Cc1ccc(F)cc1)Nc1cc(Nc2ccccc2CO)c(C(F)(F)F)cn1,18,13
N#Cc1cc(-c2ccnc(Nc3cccc(NC(=O)N4CCCC4)c3)n2)ccc1N1CCCC1,67*,13
CN1CCN(C(=O)c2ccc(-c3ncc(C(=O)NC4CCN(Cc5ccccc5)CC4)s3)cc2)CC1,2,6
c1ccc(Nc2nc(NC3CC3)c3ncn(C4CCCCC4)c3n2)nc1,-11,1
COc1cc2nc(Nc3cccc(N(C)C)c3)nc(NC3CC3)c2cc1OC,7,49*
O=C(NCCc1ccc(O)cc1)c1ccnc(NC2CCN(Cc3ccccc3)CC2)c1,-2,2
c1cn(-c2ccc(Nc3cc(Nc4ccc(N5CCOCC5)cc4)ncn3)cc2)cn1,-7,3
O=C(Nc1ccc(N2CCOCC2)cc1)c1cncc(-c2ccccc2)c1,10,6
Cc1cc(NCc2nc3ccccc3[nH]2)nc(Nc2ncccn2)n1,4,-13
CC(C)n1c(NCCN2CCOCC2)nc2c(NCCN3CCOCC3)ncnc21,8,8
COc1ccccc1C(=O)NNC(=O)C(=O)Nc1ccccc1,11,·
c1cc(Nc2ccc(N3CCOCC3)cc2)nc(Nc2ccc(N3CCOCC3)cc2)n1,12,21
Cc1cnc(Nc2ccc3ncccc3c2)nc1NCCc1ccc(O)cc1,51*,4
COCCNc1cc(-c2ccc(F)cc2)nc(-c2ccccn2)n1,-13,·
c1ccc(OCCNc2nc(Nc3ccncc3)nc3c2ncn3C2CCCCC2)cc1,5,-2
COc1cc2nc(Nc3ccc(N4CCOCC4)cc3)nc(Nc3ccc(OCCN4CCCCC4)cc3)c2cc1OC,-8,49*
Cn1cccc(-c2ccc(Nc3nccc(-c4ccc5nc(C6CC6)[nH]c(=O)c5c4)n3)cc2)c1=O,37,-10
O=C1/C(=C/c2cccs2)CCC/C1=C\c1cccs1,82*,·
CNC(=O)c1ccccc1Nc1cc(Nc2ccccn2)ncc1C(F)(F)F,89*,-1
SMILES,ULK1 primary,ASK1 inh
COc1ccc(CCNc2cc(C)nc(N3CCN(Cc4ccc5c(c4)OCO5)CC3)n2)cc1,-27,15
COc1ccc(-c2nc(Nc3cc(OC)c(OC)c(OC)c3)c3ncn(Cc4ccc(C(F)(F)F)cc4)c3n2)cc1,-11,1
COc1ccc([C@@H]2Sc3ccccc3NC(=O)[C@@H]2O)cc1,13,·
COc1ccc(C(=O)N/N=C(\C)CC(=O)N2CCN(C=O)CC2)cc1,9,·
Cn1c(Nc2nc(NCCO)c3ncn(CCN4CCCC4=O)c3n2)nc2ccccc21,73*,2
Cc1ccc(-c2cccc3cnc(Nc4ccc(C(=O)NC5CC5)cc4)nc23)cn1,62*,-37
Cc1cc(N)nc(N2CCC(N3CCOCC3)CC2)n1,49*,9
O=Cc1ccc(O)c(O)c1O,89*,·
CNC(=O)c1ccccc1Nc1cc(Nc2ccc(N3CCOCC3)cc2)ncc1C(N)=O,85*,-12
CC(C)C[C@H](O)C(=O)N1CCC(C(=O)Nc2ccc3[nH]ncc3c2)CC1,2,-10
Cn1cc(-c2ccc3cnc(Nc4ccc(-n5cnc(N6CCOCC6)n5)cc4)nc3n2)cn1,7,22
CCN(CC)C(=O)C1CCCN(c2nc(NCCO)c3ncn(Cc4ccc(C(F)(F)F)cc4)c3n2)C1 (centres undefined),2,5
N[C@H]1CCC[C@@H](C(=O)Nc2ccc3cnccc3c2)C1,66*,6
Cc1ncn(-c2ccc(Nc3ncc4cccc(-c5cn[nH]c5C)c4n3)cc2)n1,55*,-21
FC(F)(F)c1ccc(Cn2cnc3c(Nc4ccc(N5CCOCC5)cc4)nc(Nc4ccccc4)nc32)cc1,-16,23
O=C(Nc1ccc(F)c(F)c1N1CCC2(CC1)OCCO2)c1ccc(Br)o1,53*,-18
CCOc1ccc(S(=O)(=O)O)c2cccnc12,-8,·
COc1ccc(CCNC(=O)c2ccnc(Nc3nccc4ccccc34)c2)cc1,-2,-7
CC1(C)C(C=C(Cl)Cl)C1C(=O)OCc1cccc(Oc2ccccc2)c1 (centres undefined),-10,·
Nc1nc(NCc2cccc(C(F)(F)F)c2)cc(-c2ccc(N3CCOCC3)nc2)n1,-40,-7
O=C(NC1CC1)c1cnc(NCCCN2CCCC2=O)s1,5,-14
O=C(Nc1ccc(-c2cn[nH]c2)cc1)C1COc2ccccc2C1 (centres undefined),-1,-11
O=C(Cc1ccccc1O)Nc1cnn(-c2cccc(C(=O)Nc3ccc(N4CCOCC4)cc3)c2)c1,-11,18
Cc1nc(C)n(-c2ccc(Nc3nccc(-c4cncc(F)c4)n3)cc2)n1,2,2
N[C@H]1CC[C@@H](C(=O)Nc2ccc3[nH]ncc3c2)C1,72*,6
SMILES,ULK1 primary,ASK1 inh
CC(=O)c1cccc(-c2nc(NCc3cccnc3)c3[nH]cnc3n2)c1,54*,-1
CC(C)[C@H](O)C(=O)N[C@H]1CC[C@H](C(=O)Nc2ccc3[nH]ncc3c2)C1,5,-1
OCC1CCCN1c1nc(NC2CCN(Cc3ccccc3)CC2)c2[nH]cnc2n1 (centres undefined),-13,9
O=C(NCc1cccc(C(F)(F)F)c1)c1ccnc(Nc2ccccn2)c1,1,-2
COc1cc(N2CCOCC2)ccc1Nc1cc(Nc2ccccc2S(=O)(=O)NC(C)C)c(C(F)(F)F)cn1,29,10
Cc1noc(C)c1-c1cc(C(=O)NCCc2ccc(O)cc2)ccn1,2,5
Cc1cc(Nc2ccc(OCCN3CCCCC3)cc2)nc(Nc2ccc(N3CCOCC3)cc2)n1,9,10
O=C(CCCN1C(=O)/C(=C/c2cccs2)SC1=S)Nc1ccc(O)c(C(=O)O)c1,4,·
N[C@@H](Cc1ccc(Br)cc1)C(=O)N1CCC(c2nc(-c3ccncc3)no2)C1 (some centres undefined),3,-5
COc1cc(Nc2nc(Nc3ccc4ncccc4c3)ncc2C)cc(OC)c1OC,63*,16
O=C(Nc1ccc(N2CCOCC2)cc1)C1CCN(c2ccc(Nc3ccc4ncccc4c3)nn2)CC1,49*,-19
Cc1cc(Nc2ncc(Cl)c(Nc3ccccc3C(N)=O)n2)ccc1N1CCOCC1,70*,-92
c1cncc(Nc2nc(NC3CC3)c3[nH]cnc3n2)c1,60*,-45
COc1ccc(C(=O)c2oc3ccc(N)cc3c2C)cc1,-2,·
CC(C)N1CCN(c2ncn(-c3ccc(Nc4ncc5ccc(-c6cnn(C)c6)c(Cl)c5n4)cc3)n2)CC1,91*,-16
COc1ccc(CCNc2nc(Nc3ccc(-n4ccnc4)cc3)nc3nc[nH]c23)cc1,27,-17
c1cc(Nc2nccc(Nc3ccc(N4CCOCC4)cc3)n2)ccn1,28,10

# Source: PubChem BioAssay
